The source of these data is PubChem BioAssay (NCI).

The panel holds about 83,000 compounds, 20% with a hit somewhere; the sample as a whole holds those more often.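 Compound tested at a single concentration for 48 hours in 96-well plates; a percent growth value below 10 was scored as active.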 Unmarked numbers belong to inactive results. The source made the active and inactive calls.

Test systems include NCI-H23 lung; NCI-H226 lung; NCI-H322M lung; HOP-62 NSCLC; NCI-H522 lung; A549/ATCC NSCLC; 786-0 renal; COLO 205 colon; DU-145 prostate; K-562 leukemia; MALME-3M melanoma; MDA-MB-231 breast; RXF 393 renal; SF-268 CNS; SF-295 CNS; SF-539 CNS; UACC-257 melanoma; M14 melanoma; NCI-H460 lung; HOP-92 NSCLC.
What all share (assay): NCI-60 one-dose screen, 48 h (100 = growth as untreated, 0 = no growth, -100 = all killed)
Details in all cases: 10 µM unless noted

Take `COC(=O)c1nc(=S)[nH]c(C(=O)OC)c1C(=O)c1ccc(Cl)c(Cl)c1`: the growth was 103% in the test on NCI-H23 lung; 102% in the test with NCI-H226 lung; 107% in the test with NCI-H322M lung; 115% in the test with HOP-62 NSCLC; 101% with NCI-H522 lung; 105% in the test on A549/ATCC NSCLC. The growth in the test with 786-0 renal was 107%; in the test with COLO 205 colon, 120%; in the test on DU-145 prostate, 120%; in the test on K-562 leukemia, 113%; with MALME-3M melanoma, 102%; in the test with MDA-MB-231 breast, 102%. The growth in the test on RXF 393 renal is 112%; with SF-268 CNS, 111%; with SF-295 CNS, 99.8%; in the test on SF-539 CNS it was 102%; with UACC-257 melanoma, 111%; in the test on M14 melanoma it was 107%.

Consider `COc1cc(-c2ccc(-[n+]3nc(-c4ccc([N+](=O)[O-])cc4)nn3-c3ccc([N+](=O)[O-])cc3)c(OC)c2)ccc1-[n+]1nc(-c2ccc([N+](=O)[O-])cc2)nn1-c1ccc([N+](=O)[O-])cc1`, for which the growth is 26.1% in the test on NCI-H23 lung; -32.5% (active) in the test with NCI-H226 lung; 44.3% in the test on NCI-H322M lung; -59.7% (active) in the test with HOP-62 NSCLC; 11.8% in the test on A549/ATCC NSCLC; 0.457% (active) with 786-0 renal. Besides, the growth is -69% (active) in the test on COLO 205 colon; -32.7% (active) with DU-145 prostate; 3.89% (active) in the test with K-562 leukemia; -44.6% (active) with MALME-3M melanoma; 51.4% in the test with MDA-MB-231 breast; -39.9% (active) in the test with RXF 393 renal. The growth in the test with SF-268 CNS was -33.9% (active); in the test with SF-295 CNS, -30.7% (active); in the test with SF-539 CNS, -66.4% (active); in the test on UACC-257 melanoma, -42.5% (active); with M14 melanoma, 58.3%.

As to `CCCCCCCCCCCC1=NCCCN1CCCC`, the growth was 94.2% in the test on NCI-H23 lung; 103% in the test with NCI-H226 lung; 98.1% in the test on NCI-H322M lung; 101% in the test with NCI-H460 lung; 74.8% in the test on HOP-92 NSCLC; 97.6% with NCI-H522 lung. In addition, the growth in the test with A549/ATCC NSCLC is 97.6%; in the test on 786-0 renal, 99.1%; in the test on COLO 205 colon it was 98%; in the test on DU-145 prostate, 103%; in the test on K-562 leukemia, 80.3%; in the test on MALME-3M melanoma, 106%. Besides, the growth with MDA-MB-231 breast was 78.8%; in the test on RXF 393 renal, 122%; in the test on SF-268 CNS, 101%; in the test on SF-295 CNS it was 101%; in the test with SF-539 CNS, 110%; with UACC-257 melanoma, 92.3%. Also, in the test with M14 melanoma, the growth was 100%.

On to `O=C1C=Cc2ccccc2/C1=C/c1nc(-c2ccccc2)oc1O`, for which the growth with NCI-H23 lung is 82.1%; with NCI-H226 lung, 73%; with NCI-H322M lung, 90.6%; in the test with HOP-62 NSCLC, 88.1%; in the test with HOP-92 NSCLC, 103%; in the test with NCI-H522 lung it was 90.3%. The growth is 107% with A549/ATCC NSCLC; 107% in the test on 786-0 renal; 87.5% in the test on COLO 205 colon; 96.8% with K-562 leukemia; 74.4% with MALME-3M melanoma; 73.6% with MDA-MB-231 breast. Moreover, the growth in the test with RXF 393 renal is 101%; in the test on SF-268 CNS it was 84.8%; with SF-295 CNS, 101%; in the test on SF-539 CNS it was 87.7%; with UACC-257 melanoma, 105%; in the test with M14 melanoma, 93.5%.

Regarding `CCSc1nc2ccccc2o1`, the growth is 107% in the test with NCI-H23 lung; 106% in the test on NCI-H226 lung; 120% in the test with NCI-H322M lung; 103% in the test on NCI-H460 lung; 81.8% in the test with HOP-92 NSCLC; 94.3% in the test with NCI-H522 lung. The growth in the test with A549/ATCC NSCLC is 96.1%; with 786-0 renal it was 106%; with COLO 205 colon, 113%; in the test with DU-145 prostate, 111%; in the test with K-562 leukemia, 100%; in the test with MALME-3M melanoma, 118%. In addition, the growth with MDA-MB-231 breast is 112%; with RXF 393 renal, 110%; in the test with SF-268 CNS, 96.1%; with SF-295 CNS, 113%; in the test on SF-539 CNS, 96.3%; in the test with UACC-257 melanoma, 106%. The growth with M14 melanoma is 109%.

`Cn1ccc(=Nc2ccc(NC(=O)c3ccc(N=c4ccn(C)c5ccc([N+](=O)[O-])cc45)cc3)cc2)cc1`: the growth in the test on NCI-H23 lung was 73.8%; in the test with NCI-H226 lung, 70%; in the test with NCI-H322M lung it was 104%; in the test on NCI-H460 lung, 98.5%; in the test on HOP-92 NSCLC it was 70.9%; in the test on NCI-H522 lung, 52.7%. For the same compound, the growth is 65.5% in the test on A549/ATCC NSCLC; 78.8% with 786-0 renal; 56.6% in the test with COLO 205 colon; 47% in the test with DU-145 prostate; 96% with K-562 leukemia; 61.9% with MALME-3M melanoma. Moreover, the growth in the test on MDA-MB-231 breast was 56.6%; in the test on RXF 393 renal it was -0.0973% (active); in the test with SF-268 CNS, 37.1%; with SF-295 CNS, 105%; in the test on UACC-257 melanoma, 86.9%; in the test with M14 melanoma, 76.8%.

With `CN(C)CC(C)(CN(C)C)C(=O)/C=C/c1c(Cl)cccc1Cl`, the growth with NCI-H23 lung is 45.9%; in the test on NCI-H226 lung it was 11.1%; with NCI-H322M lung, 70.6%; in the test on HOP-62 NSCLC it was 94.6%; in the test on HOP-92 NSCLC it was 40.1%; in the test on NCI-H522 lung, -80.9% (active). The growth was 80.6% in the test on A549/ATCC NSCLC; -44% (active) in the test on 786-0 renal; 101% in the test with COLO 205 colon; 36.4% in the test with DU-145 prostate; -8.43% (active) with K-562 leukemia; -67.2% (active) in the test with MALME-3M melanoma. The growth is -80.8% (active) in the test with RXF 393 renal; 78.2% in the test on SF-295 CNS; -2.86% (active) in the test with SF-539 CNS; 52.5% in the test with UACC-257 melanoma; 12.7% in the test with M14 melanoma.

Turning to `CCCCCCC1N=C(N)N=C(N)N1c1cccc(Cl)c1` (centres undefined), the growth in the test on NCI-H23 lung was 6.77% (active); with NCI-H226 lung, 67.7%; in the test with NCI-H322M lung, 43%; in the test with NCI-H460 lung it was 18.4%; in the test on HOP-92 NSCLC, 15%; in the test on NCI-H522 lung, 80.2%. The growth in the test with A549/ATCC NSCLC is 35.4%; in the test with 786-0 renal, 21.8%; in the test with COLO 205 colon, 54.4%; in the test with DU-145 prostate it was 34.3%; in the test with K-562 leukemia it was 20.1%; with MALME-3M melanoma it was 40.9%. In addition, the growth with MDA-MB-231 breast was 68%; in the test on SF-268 CNS, 19.6%; in the test with SF-295 CNS, 13.8%; in the test with SF-539 CNS, 5.72% (active); in the test on UACC-257 melanoma, 63.9%; in the test with M14 melanoma, 31.7%.
